Screening results deposited in PubChem BioAssay by Broad Institute.
aSyn UTR act: Activators via SNCA 5'UTR binding, MLPCN; alpha-synuclein 5'UTR reporter, activators screen; hit rate 7.1% among 300,000; activity score, % (tested at 7.5 µM), hits read low; in the data active means activity score below about -60%
Numbers stand for hits; i = inactive. Not all results are given here.

SMILES	aSyn UTR act
Cc1nc(Nc2nc(-c3ccccc3)cc(=O)[nH]2)nc2ccccc12	-120
COc1ccc2c(/C=N/Nc3ccc(C(=O)O)cc3)c[nH]c2c1	-135
CCOc1ccc2[nH]c3c(NCCCOC)ncnc3c2c1	-96
CCOC(=O)c1c(C)nc(-c2ccccc2)nc1NC(=O)CC	-87
Clc1cc2nc(-c3cccnc3Cl)[nH]c2cc1Cl	-229
COc1ccc(OC)c(CNc2ccc3c(c2)CCC3)c1	-118
N#CCCN1CCCc2cc(N=Nc3ccc(C(F)(F)F)cc3)ccc21	-191
CC(=O)c1ccc(Nc2nc(C)cc(C)n2)cc1	-126
CCCCOC(=O)Nc1nc2ccccc2s1	-252.5
Cc1cc2[nH]c3c(c[n+](C)c4ccccc34)c2cc1C	i
COc1cc(NC2c3ccccc3C(=O)N2c2ccc(C)cn2)cc(OC)c1OC (stereo not given)	-77
O=C(CCN1C(=O)/C(=C/c2ccccc2)SC1=S)N1CCCCCC1	-62.4
CC(C)NC(=O)CSc1nc(-c2ccccc2)cs1	-160
O=c1c2ccccc2nc2c3ccccc3c(NCc3ccco3)nn12	-82
O=C(N/N=C/c1c(O)ccc2ccccc12)c1ccc(Br)o1	i
Nc1cc2ccncc2c2ccccc12	-71
COc1ccc(OCc2cc(C(=O)N3CCN(C4CCCC4)CC3)no2)c(Cl)c1	-80
Cc1cc(NC(=O)Nc2ccccc2F)ccc1Br	-243
CCOC(=O)CNC(=O)c1sc(NC(=O)c2ccccc2F)nc1C	-151
O=C(Nc1ccc2oc(=O)ccc2c1)c1cc2ccccc2o1	-176.6
O=C(c1ccccc1)N1CCN(CC#Cc2ccccc2)CC1	-66
Cc1ccc(CC(=O)NCc2ccc(Cl)cc2)cc1	-76
O=C(O)c1ccc(/C=C/c2ccc3cccc(O)c3n2)cc1	-187.7
CCOC(=O)CN1C(=O)S/C(=C/c2cc(C)n(-c3ccccn3)c2C)C1=O	-149.8
O=C(Nc1ccc2nc3n(c(=O)c2c1)CCCC3)c1ccccc1F	-67
SMILES	aSyn UTR act
COc1ccccc1NC(=S)NNC(=O)c1ccc(Cl)cc1Cl	-137.4
O=C(Nc1nnc(-c2ccccc2)s1)c1ccc(F)cc1	-89
CCn1c(O)c(N=Nc2ccc3ccccc3n2)c2ccccc21	-143
CC1Oc2ccccc2C=C1/C=C1/SC(N2CCOCC2)=NC1=O (stereo not given)	-108
CCn1cnc2cc(NC(=O)c3cccs3)ccc21	-109
COc1ccccc1C(=O)Nc1ccc(N2CCCCC2)cc1	-66
Oc1oc(-c2ccccc2)nc1/C=N/c1nccs1	-86.1
O=C1C=C(Nc2ccc(O)cc2)C(=O)c2ccccc21	i
CC1(C)Cc2c(sc3nc(N/N=C/c4ccccc4)[nH]c(=O)c23)CO1	-78
Cc1cccc(C(=O)CC(=O)c2cc(Cl)ccc2O)c1	i
CCOC(=O)C1(Cc2cccc(OC)c2)CCCN(C(=O)CNC(C)=O)C1 (stereo not given)	-115
CCN(CC)c1ccc(/C=N/N2CCOCC2)c(O)c1	-157
CCOc1cccc2sc(N(CCCN(C)C)C(=O)c3ccc(S(=O)(=O)N(C)Cc4ccccc4)cc3)nc12	i
FC(F)Sc1ccc(NC(=S)NCC2CCCCC2)cc1	-66.9
Cc1ccc(-c2cc3nc(-c4ccccc4)cc(N)n3n2)cc1	-236
COc1cccc(NC(=O)C(C)SCc2ccccc2)c1 (stereo not given)	-63
NC(=O)C1=C[C@H](C2CCCCC2)C[C@H](OCc2ccc(CO)cc2)O1	-98
CCc1ccc(CNc2ccc3c(c2)ncn3CC)cc1	-176.8
Cc1ccc(NCc2nc3ccccc3n2CCOc2ccccc2)cc1	-136
COc1ccc2cc(C(N)=O)c(=Nc3ccccc3)oc2c1	-90
Cc1c(C(=O)Nc2ccc(Cl)cn2)oc2ccccc12	-91.0
O=C(Nc1nccs1)c1ncc(Cl)c(Cl)c1Cl	-75.7
CCOC(=O)c1ccc(NC(=O)c2nn(C)cc2Br)cc1	-204
Cc1ccc(C(=O)OCC(=O)c2c[nH]c3ccccc23)cc1	-147
O=C(CC1CCCC1)Nc1nc2ccccc2[nH]1	-123
SMILES	aSyn UTR act
O=C1/C(=C/c2cccc3ccccc23)CCCc2ccccc21	-106
CCOC(=O)N/C(N)=N/c1nc2ccccc2s1	-116
COc1ccc(/C=C(\CC(=O)O)c2nc3ccccc3o2)cc1	-109
COc1ccc2cc(/C=N/NC(=O)c3ccc(CN(c4cccc(Cl)c4Cl)S(C)(=O)=O)cc3)c(Cl)nc2c1	i
CC(C)(C)c1cc(NC(=O)Nc2ccccc2)no1	-197
Oc1ccccc1CNc1ccc(Br)cn1	-300
O=C(N/N=C/c1cc(Br)ccc1O)c1cccc(N2CCCC2=O)c1	i
COc1ccc(C(=O)Nc2nc3ccc(OC)cc3s2)cc1	-276.6
Cn1cc(/C=C(\NC(=O)c2ccccc2Cl)C(=O)NCCN2CCOCC2)c2ccccc21	-72
COc1cc(/C=C2/SC(=S)N(CC3CCCO3)C2=O)ccc1O (stereo not given)	-95.2
O=C(/C=C/c1ccc(F)cc1)Nc1nc2ccccc2[nH]1	-129.3
CCOc1cc2nc(-c3ccc(OC)c(OC)c3)nc(NCCCN3CCOCC3)c2cc1OC	-65
Cc1ccc(/C=C2\SC(=S)N(CC3CCCO3)C2=O)o1 (stereo not given)	-68.0
Oc1ccc(Nc2nc3ccccc3nc2Nc2ccc(O)cc2)cc1	i
CC(C)OC(=O)CC12CN(C)CC(CC(=O)OC(C)C)(CN(C)C1)C2=O	-98
Fc1ccccc1COc1ccc(C(=S)N2CCCC2)cc1	-95.7
COc1ccc(CN(C)CC(=O)Nc2ccccc2-c2ccccc2)c(OC)c1	i
CN(C)c1oc(/C=C/c2ccccc2)nc1C#N	-262
Nc1cccc(-c2cnc3ccccc3n2)c1	-99
CCOC(=O)c1c(NC(=O)CSc2nc3ccccc3[nH]2)sc2c1CC(C)(C)NC2(C)C	-101
COc1ccccc1/C=C/c1nc(C#N)c(N(C)C)o1	-196
CCCCOc1ccc(-c2nnn(CC(=O)NCc3ccco3)n2)cc1	-165
CCc1ccc(OCC(=O)NCc2ccco2)c(Br)c1	-70
COc1ccc(CNC(=O)CN(c2cc(C)cc(C)c2)S(=O)(=O)c2c(C)[nH]c(=O)[nH]c2=O)cc1	-81
CCC(=O)Oc1ccc(-c2cnc3ccccc3n2)cc1	-99
SMILES	aSyn UTR act
C#CCOCCOCCOCCNc1nc(N2CCN(C(=O)CCCCCCCCCCNC(=O)[C@H](CCCCN)n3cc(C[C@@H](C)CC)nn3)CC2)nc(N2CCN(C(=O)CCCCCCCCCCNC(=O)[C@H](CCCCN)n3cc(C[C@@H](C)CC)nn3)CC2)n1	i
CC(C)c1ccc(/C=C2\SC(=S)N(CCC(=O)NCCCn3ccnc3)C2=O)cc1	i
CCCC(=O)NC(=S)Nc1ccc(C(C)=O)cc1	-84
O=C(Nc1ccccc1)c1ccc(-c2ccccc2Cl)o1	-178.1
Cc1ccc(NC(=O)c2sc(N)nc2C)cc1	-185
OC1(C(F)(F)F)CC(O)(C(F)(F)F)n2nc(-c3ccccc3)cc2N1 (stereo not given)	-126
COc1ccc(NS(=O)(=O)c2cc(C)ccc2NC(=O)c2cc(C)oc2C)cc1	i
O=C(CSc1nnc2ccccn12)N1CCc2ccccc21	-97.7
C/C(=N\NC(=O)c1ccc([N+](=O)[O-])cc1Cl)c1ccccc1	-148.5
CCOCC(=O)Nc1nc2ccc(OCC)cc2s1	-73
